Source: PubChem BioAssay (EPA / NIEHS)
Active and inactive are the calls of the source. How the source made its calls: active means hit-call score of the fitted dose curve at least 0.9, where 1 is the maximum; inactive means score below 0.9.

Assay: CCTE_Shafer_MEA_dev_per_burst_interspike_interval: CCTE's Neural Network Formation Assay for Burst Interspike Interval, Shafer Lab (AID 2284044);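 further: mean spike spacing inside bursts as AUC over recordings on days 5 7 9 12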;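 on AC50: potency for a decrease of within-burst interspike interval below DMSO level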
Protocol: CCTE_Shafer_MEA_dev assay is conducted using Axion Biosystems 48 well microelectrode array (MEA) plates and Maestro recording system. Each well of the MEA plate contains a grid of 16 microelectrodes embedded in the culture surface. Electrically active cells, such as neurons, can be cultured over the electrodes, and electrical activity in these cells can be recorded extracellularly. The spontaneous firing of neurons is captured from each electrode on a microsecond timescale providing both temporally and spatially precise data. […] The CCTE_Shafer_MEA_dev assay uses primary cultures of rat cortical neurons. Recordings are made on days post-plating 5, 7, 9 and 12. As these cultures mature over time, neural networks develop functional activity and form cohesive networks in which electrical activity can be highly coordinated. CCTE_Shafer_MEA_dev_per_burst_interspike_interval is 1 of 19 assay components of the CCTE_Shafer_MEA_dev assay. It measures the average time interval between spikes (action potential firings) within a single-electrode burst (temporally-clustered group of spikes) during a recording in a microelectrode array (MEA) using Axion Biosystems Maestro 768 channel amplifier with the AxIS adaptive spike detector. The mean inter-spike interval within bursts is averaged across the actively bursting electrodes to report a well-mean value. To collapse across multiple recordings made on days post-plating 5, 7, 9 and 12, the trapezoidal area-under-the-curve of the component is calculated.Data from the assay component CCTE_Shafer_MEA_dev_per_burst_interspike_interval was analyzed into 1 assay endpoint. This assay endpoint, CCTE_Shafer_MEA_dev_per_burst_interspike_interval, was analyzed in the negative analysis fitting direction relative to DMSO as the negative control and baseline of activity. Using a type of functional reporter, gain or loss-of-signal activity can be used to understand electrical activity.
On the day prior to culture, each well was coated thoroughly with 150 uL of 0.05% polyethyleneimine (PEI, Sigma Cat P3143) in 50 mM HEPES (Sigma Cat H7523) at a pH of 8. The plate was incubated at 37C for one hour. PEI was rinsed out with 500 uL of sterile water three times. Plates were stored at 4C until the day of culture. This culture was plated at a seeding density of 1.5 x 10^5 cells/well on a 48-well MEA plate, prepared as described above. Cells were administered via a 25 uL media/laminin ([…]; Sigma Cat L2020-1MG) drop directly onto the microelectrode array, as adding the cells with the laminin results in better attachment than pre-coating with laminin. After 2 hours, an additional 475 uL of cortical media was added and the cells returned to the incubator. Exposure starts at day 0 of plating and is continued over twelve days of network development until the experiment is terminated. Cells are fed with fresh medium on DIV 5 and 9, following the recordings on those days. The entire volume of media in the well is exchanged and any vehicle or compound treatment is renewed. Complete details are found in OP-NHEERL/ISTD/SBB/TJS/2015-03-r0 (available on request, email shafer.tim@epa.gov). Measurement of the electrical activity is non-invasive, and recordings can be made from the same plate over multiple different days of the culture. In cortical neurons, this allows for the measurement of extracellular action potentials over the period during which networks form in the MEA plate.
With `O=C(F)C(F)(F)C(F)(F)C(F)(F)C(F)F` the outcome was “inactive”.
With `O=C(CCCN1CCC(O)(c2ccc(Cl)cc2)CC1)c1ccc(F)cc1` the AC50 was 1780 nM (active).
For `CC(=O)Nc1ccc(O)cc1`, the outcome was “inactive”.
In the case of `NC(C(F)(F)F)C(F)(F)F`, the outcome is reported as “inactive”.
For `C=CC(F)(F)C(F)(F)C(F)(F)C(F)(F)F`, the outcome was “inactive”.
For `COC(=O)C(F)(F)C(F)(F)C(F)(F)F`, the outcome was “inactive”.
In the case of `FC(F)=C(F)C(F)(F)C(F)(F)C(F)(F)C(F)F`, the outcome is reported as “inactive”.
With `CN(C)CCOC(c1ccccc1)c1ccccc1` the outcome was “inactive”.
In the case of `O=C1NS(=O)(=O)c2ccccc21`, the outcome is reported as “inactive”.
In the case of `O=C(CC(=O)C(F)(F)C(F)(F)C(F)(F)F)c1cccs1`, the outcome is reported as “inactive”.
With `O=C(O)C(F)(F)OC(F)(F)C(F)(F)OC(F)(F)C(F)(F)OC(F)(F)C(F)(F)C(F)(F)C(F)(F)F` the outcome was “inactive”.
With `OCC(F)(F)C(F)(F)C(F)(F)C(F)(F)C(F)(F)C(F)(F)C(F)(F)C(F)(F)C(F)(F)C(F)(F)C(F)(F)F` the outcome was “inactive”.
With `O=C(O)CCC(F)(F)C(F)(F)C(F)(F)C(F)(F)C(F)(F)F` the outcome was “inactive”.
With `CN(CCO)S(=O)(=O)C(F)(F)C(F)(F)C(F)(F)C(F)(F)C(F)(F)C(F)(F)C(F)(F)C(F)(F)F` the outcome was “inactive”.
In the case of `O=P(O)(O)CCC(F)(F)C(F)(F)C(F)(F)C(F)(F)C(F)(F)C(F)(F)C(F)(F)C(F)(F)F`, the outcome is reported as “inactive”.
For `FCOC(C(F)(F)F)C(F)(F)F`, the outcome was “inactive”.
For `O=CC(F)(F)C(F)(F)C(F)(F)F`, the outcome was “inactive”.
In the case of `COC(=O)C(F)(F)C(F)(F)C(F)(F)C(F)(F)C(F)(F)F`, the outcome is reported as “inactive”.
For `O=C(OC(=O)C(F)(F)C(F)(F)F)C(F)(F)C(F)(F)F`, the outcome was “inactive”.
With `CN(Cc1cnc2nc(N)nc(N)c2n1)c1ccc(C(=O)N[C@@H](CCC(=O)O)C(=O)O)cc1` the AC50 was 2980 nM (active).
In the case of `O=C(F)C(F)(F)C(F)(F)C(F)(F)C(=O)F`, the outcome is reported as “inactive”.
In the case of `Nc1ccn([C@@H]2O[C@H](CO)[C@@H](O)C2O)c(=O)n1` (stereo partly specified), the AC50 is reported as 850 nM (active).
In the case of `CC(C)c1c(C(=O)Nc2ccccc2)c(-c2ccccc2)c(-c2ccc(F)cc2)n1CC[C@@H](O)C[C@@H](O)CC(=O)O`, the AC50 is reported as 25.5 nM (active).
In the case of `O=CC(F)(F)C(F)(F)C(F)(F)C(F)F`, the outcome is reported as “inactive”.
For `O=P(O)(O)CCC(F)(F)C(F)(F)C(F)(F)C(F)(F)C(F)(F)C(F)(F)F`, the outcome was “inactive”.
With `O=C(C=C(O)C(F)(F)F)C(F)(F)F` the outcome was “inactive”.
